Screening data (PubChem BioAssay)
FLuc modulator: inhibits or activates purified firefly luciferase, miR-21 counter-screen; hit rate 6.9% among 360,000; P08659; Potency, µM (top dose mostly 57.5 µM), inactives show top-dose activity change, negative = inhibition, hits mostly inhibitors; AID 588342; purified FLuc, Km substrates, luminescence inhibition;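 further: plate controls were vehicle for no effect and reference inhibitor for full effect; nearly all actives have a fitted effect of over 55% in size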
Target sequence (P08659 whole entry, looked up): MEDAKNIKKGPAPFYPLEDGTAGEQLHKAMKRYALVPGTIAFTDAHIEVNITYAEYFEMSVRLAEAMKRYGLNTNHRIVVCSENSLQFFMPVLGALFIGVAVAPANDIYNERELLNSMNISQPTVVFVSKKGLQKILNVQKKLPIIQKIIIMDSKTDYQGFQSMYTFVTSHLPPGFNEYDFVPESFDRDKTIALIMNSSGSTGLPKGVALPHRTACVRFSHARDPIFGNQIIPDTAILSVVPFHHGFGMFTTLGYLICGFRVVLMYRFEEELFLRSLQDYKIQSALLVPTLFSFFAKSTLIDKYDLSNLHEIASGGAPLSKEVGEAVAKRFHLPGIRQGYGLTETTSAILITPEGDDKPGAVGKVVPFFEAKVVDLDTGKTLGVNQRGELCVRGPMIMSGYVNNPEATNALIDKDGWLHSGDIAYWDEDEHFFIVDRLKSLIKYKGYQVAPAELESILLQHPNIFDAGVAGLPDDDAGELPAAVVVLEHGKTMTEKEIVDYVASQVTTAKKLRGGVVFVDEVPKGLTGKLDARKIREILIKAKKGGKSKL
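Biochemical qHTS of compounds, final roughly 60 µM downward over six points, against 10 nM purified firefly luciferase using Km concentrations of substrates (10 uM D-luciferin, 10 uM ATP) in Tris acetate pH 7.5 buffer; luminescence output.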
ELG1 genotox: inducers of genotoxicity in HEK293T ELG1-luciferase cells. Potency, µM (doses to about 46 µM), for inactives: at the highest dose activity change, positive = activation, most hits filed as activators. HEK293T ELG1-luciferase reporter, luminescence, 16 h. AID 504466. hit rate 1.3% among 330,000; further: % of control where 0% means no effect; nearly all actives have a fitted effect of over 60% in size
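HEK293T cells expressing luciferase-tagged ELG1 were treated with compound or DMSO for 16 hr at 37°C. Luciferase activity was then read after 30 min with ONE-Glo at room temperature; rising signal flags genetic stress.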
KinaseGlo FLuc: blocks Kinase-Glo luciferase, a counter-screen artifact | Q27757 | Kinase-Glo luciferase, ATP luminescence, 8 min | Potency, µM (doses to about 38.3 µM), for the others: top-dose activity change, negative = inhibition, actives largely listed as inhibitors | hit rate 0.28% among 200,000 | AID 1379; further: on the % scale 0 is the no-effect control and ±100 the full control effect; nearly all actives have a fitted effect of over 60% in size
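Kinase-Glo luciferase light output from ATP and luciferin was measured with 10 uM ATP, within the enzyme's linear range. Buffer: 50 mM imidazole pH 7.2, 50 mM KCl, 7 mM MgCl2, 0.01% Tween 20, 0.05% BSA; luminescence read after 8 min at ambient temperature.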
NPC1 prom act: activators of NPC1 promoter | Potency, µM (doses to about 9.22 µM), for the others: at the top dose activation, usual class: activators | hit rate 2.4% among 320,000 | Huh7 NPC1 promoter luciferase reporter, 24 h | AID 485313; further: % of control where 0% means no effect; nearly all actives have a fitted effect of over 60% in size
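Stably transfected Huh7 (NPC1 promoter→luciferase), 1500 cells/well in Opti-MEM + 10% FBS, 2 h settle, then compound 24 h at 37 °C. Luminescence after 10 min with Amplite reagent.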
SMN2 splice up: SMN2 splice variant enhancement; HEK293 SMN2-luciferase splicing reporter, luminescence, 30-36 h; Potency, µM (series often up to 46.1 µM), for the others: at the top dose activity change, positive = activation, most hits filed as activators; hit rate 2.8% among 210,000; further: % of control where 0% means no effect; nearly all actives have a fitted effect of over 55% in size
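HEK293 cells carry an SMN2 […]–luciferase reporter in which exon 7 inclusion puts luciferase in frame. Cells were plated 10-12 h before compound addition, then incubated 30-36 h at 37C. ONE-Glo luminescence was read; sodium butyrate at 4.5 mM final served as control.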
Rab9 prom act: activates the Rab9 promoter; AID 485297; Potency, µM (series often up to 9.22 µM), without a hit: top-dose activation, negative = inhibition, most hits filed as activators; Huh7 Rab9 promoter-luciferase reporter, luminescence, 24 h; hit rate 2.8% among 320,000; further: % of control where 0% means no effect; nearly all actives have a fitted effect of over 60% in size
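Rab9 promoter-driven luciferase in stably transfected Huh7 cells; 1500 cells/well rested 2 h, exposed to compound in DMSO for 24 h at 37 °C, 5% CO2. Luminescence read 10 min after adding luciferase reagent at ambient temperature.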
Starred values were filed as active, the others as inactive; ? = inconclusive; / = no result given; [ ] = remark or other dose. In the library only some 7.4% were active in any assay of this set; here they are far more common. The call rests on the fitted dose curve; in most records, active means well fitted curve in the direction sought with a large enough effect; inconclusive means small, poorly fitted or top-dose-only effect, or another doubt; inactive means no such curve, though single readings can be large; an effect the other way counts as inactive or inconclusive. Potency means the concentration at half of the fitted maximal effect.

SMILES | FLuc modulator | ELG1 genotox | KinaseGlo FLuc | NPC1 prom act | SMN2 splice up | Rab9 prom act
COc1ccc2oc(C(=O)Nc3ccc(N4CCOCC4)cc3)c(C)c2c1 | 6.7µM* | -21% | / | 0% | / | 2%
COc1cc(NC(=O)N2CCC(CN3CCOCC3)CC2)cc(OC)c1OC | -2% | / | / | / | / | /
CC(C)c1ccc(-c2nn(-c3ccccc3)cc2C(=O)NCC2CCCO2)cc1 (configuration not stated) | -12% | -9% | / | 2% | / | -11%
CC(=O)NNc1ncnc2c1cnn2-c1ccc(C)cc1 | ? | ? | 10% | -3% | / | 5%
Cc1c(C(=O)Nc2nc3ccccc3[nH]2)cccc1[N+](=O)[O-] | 15µM* | 14% | 1% | 19% | 20µM* | ?
NNC(=O)Cc1cccnc1 | / | / | -8%[7.66 µM] | / | -14%[9.22 µM] | /
CCc1c(O)c2c(c(O)c1C(C)=O)C(=O)c1c(cc(O)c(C(=O)O)c1C(=O)O)C2=O | / | / | -6%[7.66 µM] | / | -10%[9.22 µM] | /
CC(=O)Nc1cc(-c2nc3ccccc3s2)ccc1C | 6.7µM* | / | / | / | 20% | /
COc1cc(NC(=O)CCn2cnc3ccccc3c2=O)cc(OC)c1 | -6% | / | / | / | / | /
CC(=O)Nc1nc(-c2ccc3c(c2)CCN3S(C)(=O)=O)cs1 | 21µM* | ? | 3% | ? | 10µM* | 2.5µM*
CCCCOc1ccccc1NC(=O)Cn1c(-c2cncs2)nc2ccccc21 | -18% | / | / | / | 0% | /
CN1N=C2c3ccccc3CCC2C1c1ccc(F)cc1 (configuration not stated) | ? | 17% | / | ? | / | 2.5µM*
CC(C)Cc1nn2cc(-c3cccc(Br)c3)nc2s1 | 0.43µM* | / | / | / | -1% | /
Cc1c(NC(=O)c2ccc(C(C)(C)C)cc2)cccc1[N+](=O)[O-] | 13µM* | 10% | -1% | ? | 16µM* | ?
CCOC(=O)C(Cc1c[nH]c2ccccc12)NC(=O)COc1ccc(CC)cc1 (configuration not stated) | -21% | / | / | / | -11% | /
COc1ccc(/C=C/C(=O)Nc2ccc3nc(N4CCC(C)CC4)cc(C)c3c2)cc1OC | -7% | / | / | / | -2% | /
COc1ccc(C2C(C(N)=O)=C(C)Nc3nc(SCc4ccccc4Cl)nn32)cc1OC (configuration not stated) | 1% | / | / | / | 4% | /
Cc1c(C(=O)Nc2ccc3c(c2)CCC3)cccc1[N+](=O)[O-] | 13µM* | ? | -4% | ? | / | ?
O=C(/C=C/c1ccc(Cl)cc1)NC(=S)Nc1ccccc1C(=O)O | ? | 0% | / | -3% | / | -1%
Cc1ccccc1NC(=O)Cn1nnc(-c2ccc(N3CCOCC3)cc2)n1 | ? | 19% | -1% | -3% | 23% | 25%
CC1(C)CC(=O)C(N=Nc2ccc(OC(F)F)cc2)=C(O)C1 | 17µM* | ? | -1% | -1% | -15% | 3%
CC(C)(C)c1ccc2c(c1)OC(C(=O)N/N=C\c1ccc(-c3cccc(C(=O)O)c3)o1)CO2 (configuration not stated) | 19µM* | 10% | / | 5% | / | 1%
CCOc1ccc(CCNC(=O)Cn2ncc3c([nH]c4ccccc43)c2=O)cc1OCC | -1% | / | / | / | / | /
C(=Nc1ccc(N2CCOCC2)cc1)c1c[nH]c2ccccc12 | ? | 10% | / | 5% | / | 24%
O=c1[nH]c2ccccc2nc1/C=C/c1ccc(O)cc1 | 6.7µM* | ? | -7% | ? | / | 3.5µM*
SMILES | FLuc modulator | ELG1 genotox | KinaseGlo FLuc | NPC1 prom act | SMN2 splice up | Rab9 prom act
COc1ccc2nc(NC(=O)CSc3nc(C)cc(C)n3)sc2c1 | -20% | -4% | 8% | -1% | -24% | -1%
O=C(Cc1ccccc1)Nc1ccc2oc(-c3ccncc3)nc2c1 | -8% | 2% | -3% | 8% | 13% | 18%
Cc1ccc(Cl)cc1N1CCN(C(=O)c2cn(C)c3ccc(S(=O)(=O)N4CCCC4)cc3c2=O)CC1 | -5% | / | / | / | 4% | /
COC(=O)c1ccc(NC(=O)N2CCN(c3nnc(C)c4c(C)n(-c5ccccc5)nc34)CC2)cc1 | -8% | / | / | / | / | /
CCN(C(=O)CCS(=O)(=O)c1cc2c(cc1Cl)NC(=O)CO2)c1ccccc1 | 0% | 1% | / | 1% | / | 3%
COc1ccc(C(=O)Nc2ccccc2-c2nc3ccccc3s2)c(OC)c1 | -8% | / | / | / | / | /
Cc1c(C(=O)Nc2ccc(N3CCOCC3)cc2)oc2ccccc12 | 1.9µM* | 8% | -5% | 4µM* | 29% | 4.5µM*
COc1ccc(/C=C2\SC(=S)N(CCC(=O)NC3C=CS(=O)(=O)C3)C2=O)cc1 (configuration not stated) | 5.4µM* | 12% | / | 2% | / | -8%
CCN(CC)c1ccc(NC(=O)Nc2ccccc2)cc1 | 0.95µM* | 10µM* | / | 0.89µM* | / | 3.2µM*
Cc1cccc(OCC(=O)O/N=C(\N)c2ccccn2)c1C | 9.5µM* | ? | -4% | ? | ? | ?
CC#CCN1c2ccccc2[C@]23C[C@@H](C(=O)OC)N(S(=O)(=O)c4ccc(Br)cc4)C2=NC(C(=O)OC)=C(C(=O)OC)[C@H]13 | / | / | 1%[7.66 µM] | / | -3%[9.22 µM] | /
O=C(Nc1ccc2c(c1)OCO2)c1ccc(CN2CCOCC2)cc1 | 15µM* | 18µM* | 0% | ? | -5% | 29%
Cc1c(Br)cccc1NC(=O)c1sccc1-n1cccc1 | 0% | -2% | 0% | 1% | -27% | -4%
CCOC(=O)CSc1nc(C)c2cc(OC)ccc2n1 | 24µM* | ? | 1% | -5% | 41% | 2%
c1ccc(-c2nc3ccccc3nc2-c2ccccn2)nc1 | -6% | 0% | 1% | 2% | 39% | 0%
Fc1ccccc1N=C1NN=C(c2ccccc2)CS1 | 13µM* | ? | -3% | 2.5µM* | 13µM* | ?
COc1cccc(C(=O)Nc2cccc(C(=O)NC3=NN(c4c(Cl)cc(Cl)cc4Cl)C(=O)C3)c2)c1 | 9.5µM* | 9% | -2% | -2% | 9% | 17%
CCCc1noc(-c2ccc(-c3ccccc3)cc2)n1 | 1.5µM* | ? | -9% | 1.6µM* | ? | 1.6µM*
C/C(=N\Nc1cccc2cccnc12)c1ccc(C)cc1 | 2.7µM* | ? | -1% | ? | 16µM* | ?
Cn1cnc(S(=O)(=O)N2CCC(C(=O)N3CCN(c4ccccc4F)CC3)CC2)c1 | -1% | / | / | / | / | /
Cc1ccc(C(=O)N/N=C\c2cccnc2)s1 | 6.7µM* | ? | / | 24% | / | ?
CCn1c(-c2ccccn2)nc2cc(S(=O)(=O)N(C)C)ccc21 | 21µM* | 8% | / | 18% | / | 27%
O=C1C2C3C=CC(C3)C2C(=O)N1c1ccc2ccccc2n1 (configuration not stated) | ? | 1% | 4% | 1% | -1% | 2%
